Laboratory results taken from the supplement of paper PMC8728848.
Only a selection was taken, and the strongest signals are over-represented in it overall.

Assays:
Assay in all cases: glycan array binding signal (z-score within array); higher = stronger binding
Details in all cases: glycan notation: IUPAC condensed, linker removed
Fuc(a1-2)Gal(b1-3)GalNAc = biological target: Fuc(a1-2)Gal(b1-3)GalNAc
Outline: (§1)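 Glycan array data were curated from 3228 arrays in the Consortium for Functional Glycomics database and kept only where the protein sequence was available. Glycan names were converted to IUPAC-condensed notation, and columns mapping to the same glycan were averaged. The binding signal is a within-array Z-score, averaged across arrays of the same protein sequence at different concentrations or buffers and across linkers. Negative Z-scores can be read as non-binding.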

[1] = biological target: Fuc(a1-2)[Gal(a1-3)]Gal(b1-4)Glc
Outline: as §1

[2] = biological target: Fuc(a1-2)[GalNAc(a1-3)]Gal
Outline: as §1

[3] = biological target: Fuc(a1-2)[GalNAc(b1-3)]Gal
Outline: as §1

Fuc(a1-3)GlcNAc = biological target: Fuc(a1-3)GlcNAc
Outline: as §1

Gal(a1-2)Gal = biological target: Gal(a1-2)Gal
Outline: as §1

[4] = biological target: Gal(b1-3)[Fuc(a1-4)]GlcNAc(b1-3)Gal(b1-4)GlcNAc
Outline: as §1

Gal(b1-4)GlcNAc = biological target: Gal(b1-4)GlcNAc
Outline: as §1

[5] = biological target: Gal(b1-4)GlcNAc(b1-3)Gal(b1-4)Glc
Outline: as §1

[6] = biological target: Gal(b1-4)GlcNAc(b1-3)Gal(b1-4)GlcNAc
Outline: as §1

Gal4S6S(b1-4)GlcNAc = biological target: Gal4S6S(b1-4)GlcNAc
Outline: as §1

Gal6S(b1-4)Glc = biological target: Gal6S(b1-4)Glc
Outline: as §1

Gal6S(b1-4)GlcNAc = biological target: Gal6S(b1-4)GlcNAc
Outline: as §1

GlcNAc(b1-3)Gal(b1-4)Glc = biological target: GlcNAc(b1-3)Gal(b1-4)Glc
Outline: as §1

[7] = biological target: Man(a1-2)Man(a1-3)[Man(a1-2)Man(a1-6)]Man
Outline: as §1

[8] = biological target: Man(a1-2)Man(a1-3)[Man(a1-2)Man(a1-6)]Man(a1-6)[Man(a1-2)Man(a1-2)Man(a1-3)]Man(b1-4)GlcNAc(b1-4)GlcNAc
Outline: as §1

[9] = biological target: Neu5Ac(a2-3)Gal(b1-3)[Neu5Ac(a2-6)]GalNAc
Outline: as §1

[10] = biological target: Neu5Ac(a2-3)Gal(b1-4)GlcNAc(b1-2)Man(a1-3)[Neu5Ac(a2-3)Gal(b1-4)GlcNAc(b1-2)Man(a1-6)]Man(b1-4)GlcNAc(b1-4)GlcNAc
Outline: as §1

[11] = biological target: Neu5Ac(a2-3)Gal(b1-4)GlcNAc(b1-3)Gal(b1-4)GlcNAc(b1-3)Gal(b1-4)GlcNAc
Outline: as §1

[12] = biological target: Neu5Ac(a2-3)Gal(b1-4)[Fuc(a1-3)]GlcNAc
Outline: as §1

[13] = biological target: Neu5Ac(a2-3)Gal(b1-4)[Fuc(a1-3)]GlcNAc(b1-3)Gal(b1-4)GlcNAc
Outline: as §1

[14] = biological target: Neu5Ac(a2-3)Gal(b1-4)[Fuc(a1-3)]GlcNAc(b1-3)Gal(b1-4)[Fuc(a1-3)]GlcNAc(b1-3)Gal(b1-4)[Fuc(a1-3)]GlcNAc
Outline: as §1

[15] = biological target: Neu5Ac(a2-3)Gal6S(b1-4)GlcNAc
Outline: as §1

Neu5Ac(a2-3)GalNAc = biological target: Neu5Ac(a2-3)GalNAc
Outline: as §1

[16] = biological target: Neu5Ac(a2-6)Gal(b1-4)GlcNAc(b1-3)Gal(b1-4)[Fuc(a1-3)]GlcNAc(b1-3)Gal(b1-4)[Fuc(a1-3)]GlcNAc
Outline: as §1

[17] = biological target: Neu5Ac(a2-6)Gal(b1-4)GlcNAc6S
Outline: as §1

[18] = biological target: Fuc(a1-2)Gal(b1-4)GlcNAc(b1-3)Gal(b1-4)GlcNAc
Outline: as §1

Gal(a1-3)Gal = biological target: Gal(a1-3)Gal
Outline: as §1

Gal(a1-6)Glc = biological target: Gal(a1-6)Glc
Outline: as §1

[19] = biological target: Gal(b1-3)GalNAc(b1-4)Gal(b1-4)Glc
Outline: as §1

Gal(b1-4)Glc = biological target: Gal(b1-4)Glc
Outline: as §1

[20] = biological target: Gal(b1-4)GlcNAc(b1-6)Gal(b1-4)GlcNAc(b1-6)GalNAc
Outline: as §1

Gal3S(b1-3)GlcNAc = biological target: Gal3S(b1-3)GlcNAc
Outline: as §1

Gal3S(b1-4)Glc6S = biological target: Gal3S(b1-4)Glc6S
Outline: as §1

Gal3S6S(b1-4)GlcNAc6S = biological target: Gal3S6S(b1-4)GlcNAc6S
Outline: as §1

[21] = biological target: Man(a1-3)[Man(a1-6)]Man(a1-6)[Man(a1-3)]Man(b1-4)GlcNAc(b1-4)GlcNAc
Outline: as §1

[22] = biological target: Neu5Gc(a2-3)Gal(b1-3)[Fuc(a1-4)]GlcNAc
Outline: as §1

[23] = biological target: Neu5Gc(a2-3)Gal(b1-4)GlcNAc
Outline: as §1

B1: F4 (Escherichia coli), A0A6L9DDF0 (protein)
chain: MKKTLIALALAASAVSGMAHAWTSGDFNGTVDIGGSIDATNYRQKWEWEVGTGLNGFYNALSELTNNDTKLTITVTGNKPILLGRTKEAFVTPTAGGWGGIPQIAFTDYKGAPVELKNPDGETNKGLAYFVLPMKNADGTEAGSVRVNASYAGAVVEKTSDSSAKLFSAYAGEVIRIFNGGLPVNVTQSELQSGVAAADRTALFGSLGKADLVAQFQAVIPGATVTDGTSSEHCTMRLLASAAYALGIADGQTIEATFNQAVTTSTQWSAPLNVAITYY
glycan array binding signal (z-score) (Fuc(a1-2)Gal(b1-3)GalNAc): -0.145
glycan array binding signal (z-score) [1]: -0.191
glycan array binding signal (z-score) [2]: -0.144
glycan array binding signal (z-score) [3]: -0.33
glycan array binding signal (z-score) (Fuc(a1-3)GlcNAc): -0.164
glycan array binding signal (z-score) (Gal(a1-2)Gal): -0.128
glycan array binding signal (z-score) [4]: -0.232
glycan array binding signal (z-score) (Gal(b1-4)GlcNAc): -0.137
glycan array binding signal (z-score) [5]: -0.276
glycan array binding signal (z-score) [6]: -0.397
glycan array binding signal (z-score) (Gal4S6S(b1-4)GlcNAc): 0.285
glycan array binding signal (z-score) (Gal6S(b1-4)Glc): -0.213
glycan array binding signal (z-score) (Gal6S(b1-4)GlcNAc): 1.48
glycan array binding signal (z-score) (GlcNAc(b1-3)Gal(b1-4)Glc): 8.86
glycan array binding signal (z-score) [7]: 0.052
glycan array binding signal (z-score) [8]: -0.311
glycan array binding signal (z-score) [9]: -0.291
glycan array binding signal (z-score) [10]: -0.209
glycan array binding signal (z-score) [11]: -0.282
glycan array binding signal (z-score) [12]: 2.09
glycan array binding signal (z-score) [13]: -0.176
glycan array binding signal (z-score) [14]: -0.185
glycan array binding signal (z-score) [15]: -0.21
glycan array binding signal (z-score) (Neu5Ac(a2-3)GalNAc): -0.397
glycan array binding signal (z-score) [16]: 2.24
glycan array binding signal (z-score) [17]: -0.382

B2: LKITALY (Gibberella zeae) (protein)
chain: MGNFHESSNNIWLEDGHILHAECGNGEGDYVESTLDLDYYIGNDDGSFSWGGENFSGSASNITLDIEGDDNIPVLRAELNPMDGDPVEANVNLSERIGNDCGTLIFLA
glycan array binding signal (z-score) (Fuc(a1-2)Gal(b1-3)GalNAc): -0.361
glycan array binding signal (z-score) [18]: -0.364
glycan array binding signal (z-score) [2]: -0.347
glycan array binding signal (z-score) [3]: -0.36
glycan array binding signal (z-score) (Gal(a1-3)Gal): -0.354
glycan array binding signal (z-score) (Gal(a1-6)Glc): -0.352
glycan array binding signal (z-score) [19]: -0.358
glycan array binding signal (z-score) [4]: -0.337
glycan array binding signal (z-score) (Gal(b1-4)Glc): -0.357
glycan array binding signal (z-score) [20]: -0.342
glycan array binding signal (z-score) (Gal3S(b1-3)GlcNAc): 4.13
glycan array binding signal (z-score) (Gal3S(b1-4)Glc6S): 2.82
glycan array binding signal (z-score) (Gal3S6S(b1-4)GlcNAc6S): 3.55
glycan array binding signal (z-score) [21]: -0.347
glycan array binding signal (z-score) [11]: 3.85
glycan array binding signal (z-score) [22]: -0.358
glycan array binding signal (z-score) [23]: 3.69
